Shown is part of a subset that was picked to be rich in hits.
IL-1B inflam inh – inhibitors of inflammasome signaling (IL-1 beta secretion); THP-1 LPS/ATP IL-1B secretion, AlphaLISA, 16 h; active compounds read low; activity change, % at 57.5 µM; 360,000 compounds, 4.7% hits; in the data active = activity change below about -50%; inconclusive = mostly about -30% to -49%
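THP-1 cells pretreated 1 hr with compounds (up to 57.5 uM final), then stimulated with LPS (250 ng/mL final) plus ATP (1.25 mM final); secreted IL-1B measured by AlphaLISA after 16 hr, decreased signal indicating inhibition.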
12-LOX inh – inhibitors of human 12S-lipoxygenase ALOX12 | P18054 | purified 12hLO, xylenol orange hydroperoxide absorbance | Potency, µM (titrated, usually from 108 µM), inactives show top-dose activity change, negative = inhibition, actives largely listed as inhibitors | 580,000 compounds, 1.1% hits; note: potency is the fitted concentration of half-maximal effect
Target sequence (P18054 whole entry, looked up): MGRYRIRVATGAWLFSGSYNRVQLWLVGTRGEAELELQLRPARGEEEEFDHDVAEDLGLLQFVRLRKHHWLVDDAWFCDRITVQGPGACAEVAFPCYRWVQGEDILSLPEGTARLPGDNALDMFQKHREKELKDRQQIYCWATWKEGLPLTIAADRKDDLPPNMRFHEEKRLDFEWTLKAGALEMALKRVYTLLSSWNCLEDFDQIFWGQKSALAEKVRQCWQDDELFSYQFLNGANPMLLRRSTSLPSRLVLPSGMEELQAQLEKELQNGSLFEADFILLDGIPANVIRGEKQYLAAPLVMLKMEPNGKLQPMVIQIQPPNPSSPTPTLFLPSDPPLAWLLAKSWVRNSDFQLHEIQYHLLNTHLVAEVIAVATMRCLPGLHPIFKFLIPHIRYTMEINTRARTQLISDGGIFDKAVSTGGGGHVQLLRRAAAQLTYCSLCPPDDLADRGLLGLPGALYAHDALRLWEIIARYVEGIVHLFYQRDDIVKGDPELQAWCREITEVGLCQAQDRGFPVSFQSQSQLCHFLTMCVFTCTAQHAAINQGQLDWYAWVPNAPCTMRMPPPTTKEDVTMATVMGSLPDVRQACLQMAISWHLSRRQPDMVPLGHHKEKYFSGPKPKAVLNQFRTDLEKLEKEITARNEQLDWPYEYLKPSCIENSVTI
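Purified human 12hLO at 150 nM in 25 mM Hepes, 0.01% Triton X-100, pH 7.0, preincubated 15 min at room temperature with compound. Reaction started with 40 uM arachidonic acid, 30 min at room temperature. Hydroperoxide measured by Fe-xylenol orange, 573/405 nm absorbance ratio.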
HT1080-NT tox – kills 2HG-producing HT-1080-NT fibrosarcoma cells | HT-1080-NT fibrosarcoma viability, CellTiter-Glo ATP luminescence, 48 h | Potency, µM (titrated, usually from 46.1 µM), without a hit: at the highest dose activity, negative = less viability, usual class: cytotoxic | 360,000 compounds, 1.6% hits;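 note: NT is the 2HG producing partner of a matched IDH1 knockdown line; potency is the fitted concentration of half-maximal effect; 0% = DMSO-treated cells and -100% = media-only wells without cells; nearly all actives have a fitted effect of over 55% in size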
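HT-1080-NT fibrosarcoma cells (2HG-overproducing), 750 cells/well in RPMI with 5% FBS, dosed after 2 h and incubated 48 h at 37C. CellTiter-Glo luminescence normalized to DMSO and no-cell wells; concentration-response curves fitted and classed.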
DT40 TDP1 CPT – DT40-hTDP1 cell growth loss with CPT; chicken DT40 Tdp1-/-;hTDP1 cells + 20 nM CPT, ATP luminescence, 48 h; Potency, µM (top dose mostly 46.2 µM), without a hit: at the top dose activity change, negative = growth inhibition, usual class: inhibitors; 420,000 compounds, 12% hits; note: potency is the fitted concentration of half-maximal effect; nearly all actives have a fitted effect of over 55% in size
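Cell growth measured by CellTiter-Glo luminescence after a minimum 48 h, 37 C compound exposure with 20 nM CPT in Tdp1-knockout DT40 cells stably expressing hTDP1, seeded 400/well; qHTS titration format.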
HT1080 IDH1KD tx – HT-1080 IDH1 knockdown cell toxicity (counter line). HT-1080 IDH1 knockdown viability, ATP luminescence, 48 h. Potency, µM (top dose mostly 46.1 µM), for the others: top-dose activity, negative = toxicity, usual class: cytotoxic. 360,000 compounds, 2% hits;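 note: potency is the fitted concentration of half-maximal effect; 0% = DMSO wells and -100% = cell-free medium wells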
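In this qHTS, HT-1080 cells depleted of IDH1 are exposed for 48 h at 37 °C to compound titrations. Toxicity is scored from CellTiter-Glo luminescence, with DMSO as full viability and medium alone as none.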
DT40 TDP1 no CPT – qHTS for Inhibitors of human tyrosyl-DNA phosphodiesterase 1 (TDP1): qHTS in cells in absence of CPT | DT40 Tdp1-/- hTDP1 cells, no CPT, ATP luminescence, 48 h | Potency, µM (titrated, usually from 46.2 µM), without a hit: at the highest dose activity change, negative = growth inhibition, most hits filed as inhibitors | 420,000 compounds, 15% hits | AID 686978, 2013; note: potency is the fitted concentration of half-maximal effect; nearly all actives have a fitted effect of over 55% in size
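Stably hTDP1-transfected Tdp1-null chicken DT40 cells were treated with library compounds minus camptothecin and grown for at least 48 hr at 37 °C, after which cellular ATP was quantified by luminescence.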
* marks the source's active call; other numbers are inactive results; i = inactive; ? = inconclusive; · = not tested or not shown; [ ] = another dose, or the depositor's remark. Unless noted, calls come from the whole dose curve; as a rule, active = well fitted curve in the direction sought with a large enough effect; inconclusive = small, poorly fitted or top-dose-only effect, or another doubt; inactive = no such curve, though single readings can be large; an effect the other way counts as inactive or inconclusive. Unless noted, % is set by controls: 0 for no effect and ±100 for the full control effect.

SMILES	IL-1B inflam inh	12-LOX inh	HT1080-NT tox	DT40 TDP1 CPT	HT1080 IDH1KD tx	DT40 TDP1 no CPT
O=C(CN1CCC(n2nnc3cc(F)ccc32)CC1)N1CCc2ccccc2C1	-62*	-20%	-30%	?	?	15µM*
CN(Cc1nc2ccc(Cl)cc2[nH]1)C(=O)c1ccc2cccc(F)c2n1	·	16%	·	·	·	·
CN(Cc1cccn1C)S(C)(=O)=O	·	40%[176 µM]	·	·	·	·
CN1CCN(c2ccccc2NC(=O)c2ccc(N3CCCCC3)c([N+](=O)[O-])c2)CC1	-63*	18%	-25%	12µM*	-22%	12µM*
CCOC(=O)N1CCN(C(=O)COc2ccc(S(=O)(=O)NC3CCCCC3)cc2C)CC1	1	1%	-11%	?	-10%	18µM*
O=C(C[n+]1ccccc1)Nc1ccc(Oc2ccccc2)cc1	?	-5%	-16%	12µM*	-17%	?
CNC(=O)c1noc([C@@H]2CC(F)(F)CN2Cc2cc(C)nn2C)n1	·	25%	·	·	·	·
COc1ccc(NC(=S)NC(NC(=O)c2ccc(Cl)cc2Cl)C(Cl)(Cl)Cl)c([N+](=O)[O-])c1 (stereo not drawn)	-95*	?	?	?	14%[9.24 µM]	?
COCCOC1CCOC2(CCN(C(=O)Nc3cccc(F)c3)CC2)C1 (stereo not drawn)	·	29%	·	·	·	·
CCc1ccc(CN(C)C(=O)CCc2nc3ccccc3n(-c3ccc(OC)cc3)c2=O)cc1	-56*	-15%	-13%	16µM*	15µM*	21µM*
CCc1nnc(NC(=O)c2ccc3ccccc3n2)s1	34	-10%	-14%	?	-5%	18µM*
Cc1cc(C)c2c3c(sc2n1)C(c1cccc(F)c1)C(C#N)=C(N)O3 (stereo not drawn)	-79*	?	12%	?	5%	16µM*
COc1ccc(Cl)cc1NC(=O)CN(c1cc(C)cc(C)c1)S(=O)(=O)c1c(C)n[nH]c1C	·	-4%	·	?	·	?
COc1ccccc1S(=O)(=O)N(C)C[C@@H]1OCc2cn(nn2)CCCC(=O)N([C@H](C)CO)C[C@H]1C	-23	?	-4%	-12%	-5%	-20%
CCCOc1cccc(-c2cc(C(=O)NN)c3ccccc3n2)c1	65	-19%	-2%	9.2µM*	?	10µM*
CCOc1ccc(-c2c(C)nn3c(C)c(C(=O)NCc4ccc(C)o4)cnc23)cc1OCC	·	-10%	·	?	·	?
CCCCCNC(=O)C(C1CC1)n1c(=O)c(-c2cc3ccccc3[nH]2)nc2ccccc21 (stereo not drawn)	-3	?	?	?	?	?
CCOc1ccc(NC(=S)NNC(=S)Nc2cccc(C(F)(F)F)c2)cc1	-8	-16%	-1%	?	-22%	?
Cc1cc(=O)n(CC(=O)Nc2ccc(F)c(Cl)c2)c(N2CCc3ccccc3C2)n1	·	13%	·	·	·	·
Cc1ccc(-c2cc(C(=O)N/N=C/c3c[nH]c4ccccc34)n[nH]2)o1	-23	7%	-19%	?	-5%	?
COc1cc2ncc(-c3ccccc3)nc2cc1OC	·	-6%	·	21µM*	·	25µM*
CCOC(=O)C1CCN(C2=NC(=O)/C(=C/c3ccccc3OC)S2)CC1	15	0%	2%	?	4%	-6%
Cc1ccc(-c2nc(C(=O)NCC3CCCO3)cc3c2[nH]c2ccccc23)cc1 (stereo not drawn)	-60*	18%	?	2.3µM*	-28%	1.8µM*
Cc1ccc(-c2nn(-c3ccccc3)cc2C2SCC(=O)N2Cc2ccccc2)o1 (stereo not drawn)	-69*	32µM*	-14%	13µM*	-6%	8.2µM*
CC1Cc2ccccc2N1C(=O)CSc1nnc(-c2ccc(S(=O)(=O)N3CCCC3)cc2)o1 (stereo not drawn)	19	0%	2%	?	1%	16µM*
SMILES	IL-1B inflam inh	12-LOX inh	HT1080-NT tox	DT40 TDP1 CPT	HT1080 IDH1KD tx	DT40 TDP1 no CPT
Cc1cc(C(O)c2ncc(-c3cccc4ccccc34)[nH]2)ccc1F (stereo not drawn)	-14	?	?	?	-14%	?
O=C(Nc1ccc(C(F)(F)F)cc1[N+](=O)[O-])O[C@H]1[C@H](Cc2ccccc2)NS(=O)(=O)[C@H]2C[C@@H]3C=C[C@]12O3	-50*	8%	-9%	21µM*	-20%	16µM*
COc1ccc(CCC(=O)N2C[C@@H](CO)[C@H](c3nc(C)no3)C2)cc1	·	15%	·	·	·	·
Cc1c(C(=O)N2CCN(C(=O)c3ccco3)CC2)[nH]c2c1C(=O)CC(C)(C)C2	·	-3%	·	·	·	·
CCOC(=O)c1ccc(NC(=O)CC2Sc3ccccc3NC2=O)cc1 (stereo not drawn)	·	11%	·	·	·	·
CN(C)c1ccc(-c2ccnc3c2CC(C)(C(=O)Nc2ccc4c(c2)OCO4)O3)cc1 (stereo not drawn)	20	-1%	11%	-20%	0%	-3%
Cc1ccc(CN2C(=O)C(Cc3ccccc3)Nc3ncnc(N4CCN(c5ccccc5)CC4)c32)cc1 (stereo not drawn)	-17	-12%	-6%	?	-2%	?
Cc1cc(NC(=O)CSc2nc3c(C)cccc3cc2C#N)no1	-6	-21%	-1%	?	?	15µM*
N#Cc1ccc(S(=O)(=O)N2CCCc3nc(-c4ccc(F)cc4)ccc32)cc1	·	-14%	·	·	·	·
Cc1ccc(Cn2nnc3sc4c(c3c2=O)CCC(C)C4)cc1 (stereo not drawn)	·	-20%	·	-28%	·	?
O=C(Nc1ccc(N2CCN(C(=O)c3ccccc3)CC2)cc1)c1cccnc1	-58*	-17%	24%	-18%	3%	-19%
Cc1ccc(Nc2nc(C)cs2)cc1	-2	-18%	11%	?	20%	?
CCC(O)CNC(=O)NC(=C(Cl)Cl)c1ccc(C)c(F)c1 (stereo not drawn)	-73*	0%	-4%	?	-12%	10µM*
CCN(CC(=O)Nc1ccc2c(c1)OCCO2)C(=O)c1cc(Cl)nc2ccccc12	14	-6%	-2%	-5%	0%	-34%
CC(C)n1nc(C(=O)N2CCN(Cc3ccccc3)CC2)c2ccccc2c1=O	·	-3%	·	·	·	·
CC(C)C(=O)Nc1ccc(COc2ccccc2CN(Cc2ccccc2)C(=O)OC(C)(C)C)cc1	-24	-51%	-9%	15µM*	?	15µM*

Bioassay records (PubChem BioAssay)
